# G9a inh: qHTS Assay for Inhibitors of Histone Lysine Methyltransferase G9a; Histone-lysine N-methyltransferase EHMT2 (Homo sapiens), Q96KQ7; G9a H3K9 monomethylation, AlphaScreen, 2 h; Potency, µM (doses to about 102 µM), for the others: top-dose activity, negative = inhibition, most hits filed as inhibitors; 350,000 compounds, 8.8% hits; AID 504332, 2011; also: % is scaled to controls: 0 for no effect and ±100 for the full control effect; nearly all actives have a fitted effect of over 75% in size
# Target sequence (Q96KQ7 913-1193 limits assumed): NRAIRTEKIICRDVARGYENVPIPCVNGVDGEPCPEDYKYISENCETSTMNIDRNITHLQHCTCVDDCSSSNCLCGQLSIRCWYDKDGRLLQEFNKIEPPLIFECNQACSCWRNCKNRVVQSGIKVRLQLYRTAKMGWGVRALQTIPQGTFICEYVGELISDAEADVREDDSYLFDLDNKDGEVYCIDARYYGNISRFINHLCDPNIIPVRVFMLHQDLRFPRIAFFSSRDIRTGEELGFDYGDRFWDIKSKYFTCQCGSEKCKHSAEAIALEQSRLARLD
#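 G9a (20 nM) preincubated 15 min RT with compounds, then 500 nM biotinylated H3K9 peptide and 20 uM SAM added; 2 h RT reaction. Monomethyl-H3K9 product detected by AlphaScreen with anti-H3K9me1 antibody, streptavidin donor and anti-rabbit IgG acceptor beads.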
# Sfp PPTase inh: qHTS Assay for Inhibitors of Bacillus subtilis Sfp phosphopantetheinyl transferase (PPTase) | 4'-phosphopantetheinyl transferase ffp (Bacillus subtilis), Q9F4F7 | AID 1490, 2009 | Biochemical Sfp PPTase activity, qHTS | Potency, µM, inactives show largest response in the series, negative = inhibition, usual class: inhibitors | 310,000 compounds, 3.5% hits;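 also: the enzyme is Sfp with the accession as filed and its product quenches rhodamine fluorescence; 0% = enzyme reaction without inhibitor and -100% = no enzyme wells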
#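 Fluorescence-quenching assay: 15 nM Sfp-PPTase preincubated 15 min at room temperature with compound, then 5 uM rhodamine-CoA and 12.5 uM BHQ-2-labelled YbbR peptide added. Fluorescence (ex 525/em 598 nm) read at start and after 30 min; difference gives rate.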
# JMJD2A Tudor inh: qHTS Assay for Inhibitors of JMJD2A-Tudor Domain. 390,000 compounds, 4.4% hits. AlphaScreen JMJD2A-Tudor / H3K4me3 peptide binding. Potency, µM (titrated, usually from 114 µM), inactives show top-dose activity change, negative = inhibition, usual class: inhibitors. AID 504339, 2011; also: % is scaled to controls: 0 for no effect and ±100 for the full control effect; nearly all actives have a fitted effect of over 50% in size
# BAZ2B inh: qHTS Assay for Inhibitors of BAZ2B | Bromodomain adjacent to zinc finger domain protein 2B (Homo sapiens), Q9UIF8 | 360,000 compounds, 4.4% hits | AlphaScreen BAZ2B-H3K14Ac peptide displacement | Potency, µM (top dose mostly 114 µM), inactives show at the highest dose activity change, negative = inhibition, usual class: inhibitors; also: % is scaled to controls: 0 for no effect and ±100 for the full control effect; nearly all actives have a fitted effect of over 60% in size
#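 Compounds, titrated to a top concentration of 110 uM, were incubated 30 min at room temperature with preformed BAZ2B/acetyl-K14 H3 peptide complex (50 nM each). Proximity signal was measured by AlphaScreen after 20 min with beads.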
# HP1b chromo inh: HTS for Inhibitors of HP1-beta Chromodomain Interactions with Methylated Histone Tails; Chromobox protein homolog 1 (Homo sapiens), P83916; AlphaScreen HP1-beta / biotin-H3K9me3 peptide binding; Potency, µM (doses to about 114 µM), without a hit: top-dose activity change, negative = inhibition, actives largely listed as inhibitors; 390,000 compounds, 0.56% hits; also: nearly all actives have a fitted effect of over 70% in size
# Target sequence (P83916 whole entry, looked up): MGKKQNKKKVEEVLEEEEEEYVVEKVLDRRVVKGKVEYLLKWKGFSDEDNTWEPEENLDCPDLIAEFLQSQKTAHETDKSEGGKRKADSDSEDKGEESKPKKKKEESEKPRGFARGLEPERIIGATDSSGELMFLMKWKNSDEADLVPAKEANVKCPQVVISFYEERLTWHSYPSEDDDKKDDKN
#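 HP1-beta protein (50 nM final) preincubated 30 min at room temperature with biotinylated H3(1-18)K9me3 peptide (50 nM) in PBS pH 7.4, 0.01% Tween-20, then compound added for 30 min. AlphaScreen streptavidin donor/nickel chelate acceptor beads (10 ug/mL final), 30 min dark, luminescence read.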
# ALOX12 inh: Primary qHTS assay for inhibitors of human arachidonate 12S-lipoxygenase (ALOX12): Round 2 | Potency, µM (titrated, usually from 108 µM), inactives show top-dose activity change, negative = inhibition, usual class: inhibitors | 580,000 compounds, 1.1% hits | Polyunsaturated fatty acid lipoxygenase ALOX12 (Homo sapiens), P18054 | AID 1671190, 2021 | purified 12hLO, xylenol orange hydroperoxide absorbance; also: % is scaled to controls: 0 for no effect and ±100 for the full control effect
#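 Purified human 12hLO (150 nM final) in 25 mM Hepes, 0.01% Triton X-100, pH 7.0 was preincubated 15 min at room temperature with compound. Then 40 uM arachidonic acid was added, 30 min. Hydroperoxide was read by Fe-XO absorbance ratio 573/405 nm.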
# Numbers without * were called inactive; ? = inconclusive; . = not tested or not shown; [ ] = dose if it differs, or a comment. Compounds with a hit are over-represented: about 8.7% of the library has one in this group of screens. Calls follow the shape of the dose curve; as a rule, active = well fitted curve in the direction sought with a large enough effect; inconclusive = small, poorly fitted or top-dose-only effect, or another doubt; inactive = no such curve, though single readings can be large; an effect the other way counts as inactive or inconclusive. Potency is read from the fitted curve at half-maximal effect.
SMILES,G9a inh,Sfp PPTase inh,JMJD2A Tudor inh,BAZ2B inh,HP1b chromo inh,ALOX12 inh
COc1cc(CN2CCSCC2)c([N+](=O)[O-])cc1OC,.,?,2.24µM*,?,?,-19.7%
CN(C)C[C@@H]1CN(c2ccccn2)C[C@H]1NC(=O)c1ccc2c(c1)OCO2,.,.,.,.,.,21.7%
Cc1ccc(C2/C(=C(/O)c3cnn(-c4ccccc4)c3C)C(=O)C(=O)N2CCN2CCOCC2)o1 (stereo not drawn),?,50.1µM*,?,79.4µM*,13.7%,?
CC(=O)Nc1ccc(CNCc2nc(C)cs2)cc1,.,.,.,.,.,-23.3%
O=[N+]([O-])c1ccc(S(=O)(=O)N/N=C/c2ccsc2)cc1,44.7µM*,4.0%,-15.2%,?,33.1%,?
CC(C)Oc1ccc(C(=O)O)cc1,12.7%[2.33 µM],11.3%,-10.3%,4.1%,29.8%,-29.9%
S=C(NCc1ccc(Cl)c(Cl)c1)NCc1ccco1,.,8.5%,-4.8%,?,7.2%,?
CC(=O)Nc1nc(C)cs1,7.0%,13.3%,-9.6%,-14.3%,29.0%,4.0%
Cc1c(NC(=O)Nc2cccs2)cccc1[N+](=O)[O-],?,50.1µM*,-28.2%,1.6%,9.6%,?
CCOC(=O)c1c(-c2ccco2)csc1NC(=O)CSc1nnc(N)s1,39.8µM*,25.1µM*,-35.6%,?,6.0%,-21.9%
O=C(O)COc1ccccc1/C=N/NC(=O)c1ccncc1,5.2%[12.7 µM],50.1µM*,.,.,.,.
COc1ccccc1N1CCN(C(=O)CCc2ccccc2C)CC1=O,.,.,.,.,.,-0.2%
O=C(CCOc1ccccc1)OCC(=O)c1cc2ccccc2o1,?,-5.2%,34.0%,19.2%,100.7%,-2.2%
COc1ccc(S(=O)(=O)N2CCN(C(=O)NC3CCCC3)CC2)cc1OC,.,.,.,.,.,-2.0%
CC(C)CCC(CCNCc1ccccn1)c1ccc(Cl)cc1 (stereo not drawn),-11.5%,?,79.4µM*,?,?,?
CC(C)C1=CC(=Nc2ccc(S(N)(=O)=O)cc2)C=C(C(C)C)C1=O,.,4.6%,56.2µM*,44.7µM*,?,0.0%
CC(=O)c1c(N2CCN(CCO)CC2)nc(=S)n(-c2ccccc2)c1C,-41.4%,29.2%,-4.3%,-15.1%,-9.1%,-18.3%
COc1cccc(OC)c1OCCCCN1CCC(Cc2ccccc2)CC1,12.6µM*,-2.8%,3.16µM*,28.2µM*,?,?
O=C(N/N=C/c1cc(Br)ccc1OC(=O)c1ccc(Br)cc1)c1ccncc1,20.6%,6.2%,89.1µM*,50.1µM*,?,3.3%
COc1cc2c3c(c1)c(N=NC(N)=S)c(O)n3C(C)(C)C=C2C,.,-1.8%,-21.0%,-19.4%,5.9%,-6.8%
Cc1ccc2cccc(OCCOc3ccc(C#N)cc3)c2n1,.,.,.,.,.,-12.4%
COc1ccccc1CN(C)CC(=O)Nc1cccc(S(=O)(=O)N2CCCC2)c1,.,.,0.794µM*,.,-16.9%,-20.3%
CC1=NN(c2ccccc2)C(=O)C1C(=O)c1cc([N+](=O)[O-])cc([N+](=O)[O-])c1 (stereo not drawn),11.2µM*,13.7%,-21.8%,?,29.9%,?
COc1cc(CNc2ccc(N3CCCC3)cc2)cc(Cl)c1OC,3.55µM*,14.1µM*,10µM*,35.5µM*,14.1µM*,?
COc1cccc(-n2c(-c3cccc(S(=O)(=O)N(C)C)c3)n[nH]c2=S)c1,2.51µM*,50.1µM*,8.91µM*,.,13.8%,?
O=C(O)c1cc(-c2cccs2)nn1-c1ccc(F)cc1,44.7µM*,18.8%,-12.6%,?,39.2%,-12.4%
O=C(N[C@@H]1CN(Cc2ccccn2)CCC[C@H]1O)c1ccc(OCc2ccccc2)cc1,.,.,.,.,.,28.4%[176 µM]

# Compound activity (PubChem)
